The list is not random: actives were taken first. Their share in the collection is about 13%.
4MU fluor = compounds fluorescent in 4-MU spectral region | compound autofluorescence, 340/450 nm, 4-MU equivalents; stronger effect = higher value | max dye-equivalent concentration, M | 59,000 tested, 11% active | AID 589; in the data active means max dye-equivalent concentration above about 10 nM; inconclusive means mostly about 1.1 nM to 9.6 nM
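Compounds in 100 mM Tris, pH 8.0, sat 15 min at room temperature before fluorescence was read at 340 nm excitation/450 nm emission; a per-plate six-point 4-MU standard curve converted signals to dye-equivalent concentration at each compound concentration.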
HSD17B inh = blocks hydroxysteroid 17-beta dehydrogenase activity; 75,000 tested, 7.6% active; Q99714; Potency, µM (highest dose often 57.1 µM), hits mostly inhibitors; recombinant HSD17B10, NADH fluorescence kinetic; AID 893;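 further: the protocol describes HADH2 (HSD17B10) and not the HSD17B4 of the title; nearly all actives have a fitted effect of over 70% in size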
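20 nM HADH2, pH 9.0 Tris/Tween; cpd preinc 15 min RT; start w/ 1 mM NAD+ + 90 uM b-hydroxybutyryl-CoA; kinetic fluor ex360/em450 q30s x 4 min; delta last-first.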
GBA activity = alters purified human glucocerebrosidase activity. purified enzyme, resorufin glucoside fluorescence (screen aimed at inhibitors), 20 min. Potency, µM. AID 360. 48,000 tested, 1.1% active; in the data active means potency below about 15 µM; inconclusive means mostly about 16 µM to 33 µM;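 further: the screen sought inhibitors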
Target sequence (P04062 whole entry, looked up): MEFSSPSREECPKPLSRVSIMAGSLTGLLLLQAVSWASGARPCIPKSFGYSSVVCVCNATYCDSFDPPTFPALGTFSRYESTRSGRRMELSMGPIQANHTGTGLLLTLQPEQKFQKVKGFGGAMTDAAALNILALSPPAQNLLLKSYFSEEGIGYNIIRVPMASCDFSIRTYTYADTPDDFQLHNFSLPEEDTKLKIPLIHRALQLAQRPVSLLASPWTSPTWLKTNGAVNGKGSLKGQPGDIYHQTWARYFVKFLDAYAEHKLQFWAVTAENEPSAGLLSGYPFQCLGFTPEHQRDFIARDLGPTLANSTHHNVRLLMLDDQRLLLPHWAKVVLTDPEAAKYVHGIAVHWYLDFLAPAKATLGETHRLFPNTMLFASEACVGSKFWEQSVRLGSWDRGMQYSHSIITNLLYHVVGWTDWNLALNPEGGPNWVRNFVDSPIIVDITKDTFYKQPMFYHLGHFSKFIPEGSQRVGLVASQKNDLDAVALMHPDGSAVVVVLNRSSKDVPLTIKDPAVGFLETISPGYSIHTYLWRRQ
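Wild-type enzyme at 0.2 nM final in 50mM citric acid/KH2PO4, 10mM sodium taurocholate, 0.01% tween-20, pH 5.9, with resorufin beta-D-glucopyranoside at 30 uM final. Compounds titrated, 20 min at RT, red fluorescence read; AC50 from titration.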
AID923 = qHTS Assay for Allosteric/Competitive Inhibitors of Caspase-1: Spectroscopic Profiling in AFC Spectral Region | compound fluorescence, AFC spectral region (405/520 nm) | Potency, µM (series often up to 57.5 µM), actives largely listed as activators | 75,000 tested, 1.1% active | AID 923, 2007
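Titrations up to 57 uM read every 20 sec for 3 min (405/520 nm) with 50 nM caspase 1 and 5 uM Ac-WEHD-AFC, pH 7.5 HEPES buffer. Fluorescence-vs-time intercept gave baseline, scaled against on-plate AFC standard.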
HADH2 inh = inhibitors of human HADH2 dehydrogenase | 73,000 tested, 3.4% active | AID 886 | Potency, µM (titrated, usually from 57.1 µM), actives largely listed as inhibitors | recombinant HADH2, NADH fluorescence, beta-hydroxybutyryl-CoA | Q99714; further: nearly all actives have a fitted effect of over 60% in size
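Read-out: 360 nm excitation, 450 nm emission, kinetic over 4 min. Conditions: His-tagged human HADH2 20 nM, pH 9.0 Tris with Tween-20, 1 mM NAD+, 90 uM beta-hydroxybutyryl-CoA.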
A350 fluor = compounds fluorescent in Alexa 350 spectral region; Compound autofluorescence, 340/450 nm, Alexa 350 dye-equivalents; stronger effect = higher value; max dye-equivalent concentration, M; 59,000 tested, 11% active; in the data active means max dye-equivalent concentration above about 10 nM; inconclusive means mostly about 1.1 nM to 9.6 nM
Hits are given with their value; n = inactive; u = inconclusive; x = no result given; [ ] = remark or other dose. Unless noted, the call rests on the fitted dose curve; in most records, active means well fitted curve in the direction sought with a large enough effect; inconclusive means small, poorly fitted or top-dose-only effect, or another doubt; inactive means no such curve, though single readings can be large; an effect the other way counts as inactive or inconclusive.

SMILES	4MU fluor	HSD17B inh	GBA activity	AID923	HADH2 inh	A350 fluor
CCOC(=O)c1c(C)oc2ccc(OC(=O)N3CCOCC3)cc12	n	n	n	n	n	n
COC(=O)CSc1nc2cc(C)ccc2cc1C#N	u	u	n	n	n	1.1e-08M
CC(CN1CCOCC1)OC(=O)c1ccc(Br)cc1 (configuration not stated)	n	n	n	n	n	n
O=C(Cc1ccccc1)Nc1ccc2oc(-c3ccncc3)nc2c1	1.1e-08M	25µM	n	n	n	1e-08M
COc1ccc(Cc2nc(-c3cccs3)no2)cc1OC	x	n	x	n	n	x
COCCCN(C(=O)Nc1ccccc1)C(C)c1ccncc1 (configuration not stated)	x	n	x	n	n	x
O=C(CCc1ccccc1)Nc1ccncc1	x	n	x	n	n	x
Cc1oc2cc(OCC(=O)O)ccc2c(=O)c1Oc1ccccc1	u	n	n	n	n	u
O=C(Cn1cc(C(=S)N2CCOCC2)c2ccccc21)N1CCOCC1	n	n	n	n	n	n
CCCCCCc1nc2ccccc2c(=O)n1N	n	n	n	n	n	n
Cn1c(C(=O)N2CCN(c3ccc(F)cc3)CC2)cc2c(=O)n(C)c3ccccc3c21	x	n	x	n	n	x
O=S(=O)(O)C1CCNCC1	4.1e-08M	n	x	n	n	4.6e-08M
CCCCn1c2nc3ccccc3nc2c2c(=O)n(C(C)CC)cnc21 (configuration not stated)	1.1e-06M	3.2µM	u	n	n	1.4e-06M
COc1ccccc1N1CCN(CC(=O)c2ccc3ccn(C(C)=O)c3c2)CC1	x	n	x	n	n	x
Cc1noc(C)c1-c1nccc(N(C)Cc2ccco2)n1	n	n	x	n	u	n
COc1ccc2[nH]cc(CCNc3ccnc(-c4ccc5c(c4)OCO5)n3)c2c1	2.6e-08M	u	x	n	u	3.1e-08M
C=CCNC(=O)c1cc([N+](=O)[O-])cc2c(=O)[nH]c(Nc3ccc(Cl)c(Cl)c3)nc12	x	13µM	x	n	u	x
Cc1nc2ccc(C(=O)O)cc2c2c1CC(C)S2 (configuration not stated)	1.9e-07M	25µM	n	n	3.2µM	1.7e-07M
O=C(NC1CCN(Cc2ccccc2)CC1)C1CCCN(S(=O)(=O)c2cccc3nonc23)C1 (configuration not stated)	n	n	u	n	n	n
COc1cc2cc(CN(CCCO)S(=O)(=O)c3ccccc3)c(=O)[nH]c2cc1OC	4.4e-07M	32µM	n	n	n	3.5e-07M
COc1ccc2c(c1)CCc1cc(C(=O)N3CCN(c4ccc(N5CCOCC5)nn4)CC3)sc1-2	x	32µM	x	n	32µM	x
CC(C)c1nc(N2CCOCC2)c(C#N)c2c1CCCC2	3.9e-08M	32µM	n	n	n	3.6e-08M
O=[n+]1cc(-c2ccccc2)n([O-])c2c1CCC2	u	n	n	n	n	1.3e-08M
Cn1c(=O)c2c(nc(SCC(=O)N3CCc4ccccc4C3)n2C)n(C)c1=O	n	n	n	n	n	n
Brc1ccc(CSc2ncnc3nc[nH]c23)cc1	x	n	x	n	u	x
SMILES	4MU fluor	HSD17B inh	GBA activity	AID923	HADH2 inh	A350 fluor
Cc1nn(-c2cccc(C(F)(F)F)c2)c(Cl)c1/C=N/n1cnnc1	n	n	u	n	n	n
O=c1c2c3nc4ccccc4nc3n(CCN3CCOCC3)c2ncn1CCN1CCOCC1	9.7e-08M	u	x	n	n	8.9e-08M
Cc1cc(Nc2ccccc2Br)n2nc(C)nc2n1	x	n	x	n	n	x
O=c1[nH]c2ccc(S(=O)(=O)N3CCN(Cc4ccccc4)CC3)cc2[nH]c1=O	n	32µM	x	n	n	n
Cc1cccc(CNc2nc(-c3c(C)noc3C)nc3ccccc23)c1	n	u	x	n	u	n
CCC1=C(OC(=O)N(CC)CC)N2C(=O)OC(=NCC(=O)OC)[C@]2(C)[C@H]2C1=CC[C@H]1C(=O)N(CC)C(=O)[C@H]12	x	n	x	n	x	x
COc1ccc(OCC(=O)Nc2cccc(-c3nc4ccccc4o3)c2)cc1	x	25µM	x	n	u	x
CN(C)c1ccc2nc3c(C(=O)O)cc(=O)c(O)c-3oc2c1	n	u	x	n[11.5 µM]	4µM	n
COc1ccc(C)cc1-n1nnnc1SCc1cc(=O)n2cc(C)ccc2n1	1.72e-08M	u	n	n	n	2.99e-08M
COCCn1nnnc1C(C(C)C)N1CCN(C(=O)c2ccco2)CC1 (configuration not stated)	n	n	n	n	n	n
O=C(NC1CCCC1)C1CCCN(S(=O)(=O)c2ccc(-n3cnnn3)cc2)C1 (configuration not stated)	n	n	n	n	n	n
Cc1csc2c(C#N)c(=O)c3c(n12)CCC3	1.1e-07M	16µM	n	n	n	1.4e-07M
Cn1c(=O)c(C(=O)Nc2cnccn2)c(O)c2ccccc21	3.5e-08M	n	n	n	n	3.4e-08M
CCOC(=O)N1CCC(NC(=O)c2cc3c(=O)n(C)c4ccccc4c3n2C)CC1	x	u	x	n	u	x
O=C(c1ccccc1)c1ccc2nc(N3CCN(C(=O)c4ccco4)CC3)c3nncn3c2c1	x	u	x	n	n	x
CC(C)C(OC(=O)C1CCCO1)C(=O)NC1CCCC1 (configuration not stated)	n	n	n	n	n	n
O=C(OCc1nnc(-c2ccccc2)o1)c1cn(-c2ccccc2)nc1-c1ccccc1	n	25µM	n	n	n	n
CN(C(=O)c1ccncc1)c1ccccc1	n	n[11.4 µM]	x	n[11.5 µM]	n[11.4 µM]	2e-07M
CC1CN(C2CCCCC2)c2nc3c(c(=O)[nH]c(=O)n3C)n2C1 (configuration not stated)	n	n	n	n	n	u
COC(=O)c1sc(NC(=O)c2oc3ccccc3c2C)nc1C	1.4e-08M	x	x	x	x	1.7e-08M
CCOC(=O)CSc1nc(C)c(C(C)=O)cc1C#N	n	x	x	x	x	n
COCc1cc(C)nc2sc3c(=O)n(Cc4ccco4)nnc3c12	x	n	x	n	n	x
Cc1ccc(C(=O)Oc2ccc3c(c2)ncn3C)cc1	n	n	n	n	n	n
Cc1nn2cnc3sc4c(c3c2nc1=O)CCCC4	n	x	x	x	x	u
Cc1ccc2nc(NC(=O)CN3CCOCC3)sc2c1	n	n	n	n	n	n

Screening results from PubChem BioAssay.
